Measured values: the supplement of paper PMC12632987
In all, about 2,300 sequences were measured (“median log2 fold change of GCK-ALFA target abundance (FLAG IP / Myc IP barcode read proportion)”: median about 0.095, lowest 2% from about -0.47 on). This is one part of a sample in which the lowest values are shown more often than they occur.

B1: LC3A_28_1052 (protein)
chain: SHIDEQIEKALKEAEEAKAKGEEALIELHIGKDANEEDVEKVLETIEKIAEITKDLPSVTIIVDVDNPNKEEVTKKIDEVGEELAKKYPNVTVIIALSEE
B2: LC3A_28_1053 (protein)
chain: SAIDKQLEAALAEARAAAAAGEEALITLTIPENATEEDVEKVLATIREIAEITKDLPATTIIVDVDNKNQEEVTKKIDEVGEELAKKYPNVTVIIALSEN
B3: LC3A_free_46_2334 (protein)
chain: TLVVVEVDVLAPDRATAEAFVADLEARIRARLAEAGIDAEVEVELEEGPDGKTFRVTVKVRLKDPEADPQEVADLVVDAIDESAEEHGLSYIISVEIIEE
B4: LC3A_28_811 (protein)
chain: SHVDEVIAAVKEEGEKLKNSKEDVLLEVRVSGDITVEEAERLMDAIEEIARELAKNRKVYIVITAEEPISQEVLDTILDRAEEIEEKYPNVSVIVALPEE
B5: LC3A_3_1711 (protein)
chain: GEELIEEAEKILKEKGLSEETKKAVLEALKALLEKGYINAAKELIKLLKEAKDLSDEVILDFAKDVLEYVKTEDVSEEETIKKIKEEYEIAKNEEEIEEL
B6: LC3A_free_46_2301 (protein)
chain: IKVEIDIYFGAAPLEKIEEAAKRLTETAEKKAKELGAEVEIEVKITKNEDGTYTLEIRITAKVKTLEDANKFIQAISDKVDEINKELGIAAIMSIEVIEE
B7: LC3A_3_1472 (protein)
chain: LEERLEEVLKRLREAGASEEVLEAVREAYEKLKELGHEEAAKTFIEEMEKLVGLPSELLLAFAEDVLAAVEKYADDPEKLIEEIKSIAAATRNEAEIIEL
B8: LC3A_28_903 (protein)
chain: SPALESAEKALKEVKKAVAAGNQEPLVLEVKAPSTQEDVDKLLKLLEEIAEEASKLKGVSIIIDIDESVSQENRDRIIDKAEELEEKYPNVTIIIALPES
B9: LC3A_17_539 (protein)
chain: KEELKEELKKLIEEAEKLVEEVKPYIPEEAEKAKKRLKEAKKLLEEGKLKEAAELLAETADEMADAVSETEWEDPLKRTLLELEFDSLAIEAESILLKLE
B10: LC3A_28_1059 (protein)
chain: MSIEEELEEALEEAREAVERGEEALIELTIDEDATEEDVELVLETMEEIAELTKDLPRTTIVVDVDHKNKEEVTKLVSEKGDRLEKRYPNVTVIIALSEE
B11: LC3A_28_671 (protein)
chain: SALEEQLEKALAEAKKLAAKGEPGVIVIEVPGDATEEEIERLIKTLEEIAEILKDVKGSAIVIELDKDLKEEHRQRIIDAAERINEKYPNVTVIIAMEER
B12: LC3A_45_1922 (protein)
chain: MYEATLDLLVPKELAEEAYELIKKLLEELEKKRGPNFKVDYETLDASYEASKDEEDVYLEVKIYAPTEEEALDAAIEIEEELSKELGGKVASIISVKKVP
B13: LC3A_28_979 (protein)
chain: SALEKELAAKIAEAKKAAAAGEPAVITIKVSGDTNEEQLAKIIETLEEIAEILKDVKGSAIIIDIDRGVDPKHKQKLIDKGEEIEKKYPNVTVIFALEEE
B14: LC3A_36_1337 (protein)
chain: MVVIVLSAASEEVRAAEEAHYRAKGATVFAVAVEDLDEATKEEILAVVKAAGPDADIIIVAVAETEEGLAKVLKKASELADYIEEETGRTVIIEVDLVEK
B15: LC3A_141_370 (protein)
chain: KTVTFTKTFTNSSLDEVIAGMEELEKEVLAAHEKLGGGKVKVTVTVTIKNSKTGETKVIKEEFEADKETLEMIMEGVLIEAASARLTENANITVTVTLEA
B16: LC3A_28_1047 (protein)
chain: SELEENAEKAIAEARKQLEQGEEAVVTLKVPDMPTEEAVRIFRETLERLIALSKEYGGKKISVVVDFDGDQETFDAIVDIAEEAEKADPNLTVIVALSEE
B17: LC3A_28_815 (protein)
chain: MTAEEIIKQIREQAEKGKQSDEMVLIEVKISGTITEEEAKEIMEVIREESAELAKDRPVAVLIDLEAPISQEVIDLIADMAEEIEKELPNVSVIIALPEE
B18: LC3A_free_8_2554 (protein)
chain: ISEEQKAKISEVLDKAEEEIVKKAKEMGVSEEEINELEALMGFLLQDVLDALEEGPEAALKAFEEESKLIVEYAKELGEELAKEVKKVLEEAKKEIEKIL
B19: LC3A_28_1007 (protein)
chain: MSLIEKTKEEIKKALEQAEKGEDAFLEIEIPSTATKEEVEEVLKLIEEAAKEVSKLEGVKLYVVIDDSGSPEIHDLVVDRADEIEEKYPNVSVIIAYDDK

Molecular target: MAP1LC3A, Q9H492
Experiment: median log2 fold change of GCK-ALFA target abundance (FLAG IP / Myc IP barcode read proportion) (log2 ratio); each designed protein is fused to an ALFA-tag nanobody in HEK293 cells to bring the named protein to FLAG-tagged glucokinase (GCK); Myc marks an untargeted standard; higher = target protein stabilised (more abundant)
Conditions: target protein: 3xFLAG-MCP-GCK-ALFA reporter; HEK293 landing pad (RPLP)
Summary of the method: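 Binders fused to an ALFA nanobody were recombined as a library into HEK293 landing-pad cells, which were induced with 2 μg mL^−1 doxycycline and then transfected to express a FLAG-tagged target and a Myc-tagged standard. After 48 h, circular RNA barcodes recovered by anti-FLAG and anti-Myc immunoprecipitation of lysates were reverse transcribed, amplified and sequenced. Each binder's target abundance is the median log2 ratio of FLAG to Myc barcode read proportions, from barcodes present at ≥10^−7 in both replicates, binders carrying ≥3 barcodes per replicate, a 10^−6 pseudocount and pooled replicates.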

Row | Binder | median log2 fold change
1 | B1 | -0.553
2 | B2 | -0.454
3 | B3 | 0.0611
4 | B4 | -0.124
5 | B5 | -0.0281
6 | B6 | -0.0458
7 | B7 | 0.213
8 | B8 | -0.303
9 | B9 | -0.51
10 | B10 | -0.148
11 | B11 | 0.0757
12 | B12 | -0.405
13 | B13 | -0.00812
14 | B14 | 0.15
15 | B15 | -0.474
16 | B16 | -0.153
17 | B17 | -0.179
18 | B18 | -0.0712
19 | B19 | -0.353
